Records with an inconclusive call do not appear. Calls of active or inactive are those of the source. The calls were made as follows, unless noted: active = hit-call score of the fitted dose curve at least 0.9, where 1 is the maximum; inactive = score below 0.9.
How the values were obtained:
[1] = BSK_4H_Eotaxin3: BioMAP Diversity Plus: 4H Assay for Eotaxin 3 Biomarker Activity (AID 2283000); conditions: primary human endothelial cells (HUVEC); actives raise or lower the signal
In short: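 Eotaxin-3 (CCL26) levels were measured by ELISA in HUVEC primary cultures 24 h post-dosing. Gain or loss of signal was fitted in both directions, with DMSO serving as baseline and negative control.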

[2] = molecular target: human Peroxisome Proliferator-activated Receptor delta (PPARd), PPARD (gene 5467) (UniProt Q03181); assay: ATG_PPARd_TRANS: Attagene TRANS-FACTORIAL HepG2 Assay for human Peroxisome Proliferator-activated Receptor delta (PPARd) (AID 2283002; active = hit-call score of the fitted dose curve at least 0.9, where 1 is the maximum)
Chain of human Peroxisome Proliferator-activated Receptor delta (PPARd), PPARD (gene 5467) (Q03181 whole entry, looked up, the tested form may be a part): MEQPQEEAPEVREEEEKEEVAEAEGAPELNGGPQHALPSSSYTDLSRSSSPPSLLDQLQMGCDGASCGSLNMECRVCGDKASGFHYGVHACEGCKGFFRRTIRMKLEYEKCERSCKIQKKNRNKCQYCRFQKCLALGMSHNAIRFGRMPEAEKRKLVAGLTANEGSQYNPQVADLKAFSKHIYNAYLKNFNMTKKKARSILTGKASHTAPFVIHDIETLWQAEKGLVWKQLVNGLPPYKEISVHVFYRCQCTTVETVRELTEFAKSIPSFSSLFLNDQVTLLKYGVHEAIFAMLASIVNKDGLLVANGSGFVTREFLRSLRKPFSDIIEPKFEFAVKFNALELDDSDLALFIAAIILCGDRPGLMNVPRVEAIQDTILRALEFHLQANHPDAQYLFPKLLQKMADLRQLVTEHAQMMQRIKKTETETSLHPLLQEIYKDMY
In short: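 Read-out is induced reporter mRNA, quantified by RT-PCR with fluorescent labelling and capillary electrophoresis after 24 h dosing. Cells are HepG2 transiently carrying multiple GAL4-UAS reporter units driven by exogenous NR-GAL4 chimeras; DMSO serves as baseline.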

[3] = read-out: Intercellular Adhesion Molecule 1 (ICAM1), ICAM1 (gene 3383); assay: BSK_3C_ICAM1: BioMAP Diversity Plus: 3C Assay for Intercellular Adhesion Molecule 1 (ICAM1) Biomarker Activity (AID 2283003); conditions: primary human endothelial cells (HUVEC); actives raise or lower the signal
In short: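 Human vascular endothelial primary cells, 3C conditions, 24 h treatment. ICAM-1 by ELISA.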

[4] = BSK_3C_Proliferation: Cell Proliferation Assessment in the BioMAP Diversity Plus: 3C Assay (AID 2283006); conditions: primary human endothelial cells (HUVEC);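 as to AC50: potency may reflect either rise or fall in cell number versus DMSO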
In short: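 Proliferation of human vascular endothelial primary cells after 48 h dosing, quantified as SRB-stained protein at 560 nm relative to DMSO.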

[5] = molecular target: Peroxisome proliferator-activated receptor gamma (Homo sapiens) (UniProt P37231); assay: ATG_PPARg_TRANS: Attagene TRANS-FACTORIAL HepG2 Assay for human Peroxisome Proliferator-activated Receptor-gamma (PPARg) (AID 2283007; active = hit-call score of the fitted dose curve at least 0.9, where 1 is the maximum)
Chain of Peroxisome proliferator-activated receptor gamma (Homo sapiens) (P37231 whole entry, looked up): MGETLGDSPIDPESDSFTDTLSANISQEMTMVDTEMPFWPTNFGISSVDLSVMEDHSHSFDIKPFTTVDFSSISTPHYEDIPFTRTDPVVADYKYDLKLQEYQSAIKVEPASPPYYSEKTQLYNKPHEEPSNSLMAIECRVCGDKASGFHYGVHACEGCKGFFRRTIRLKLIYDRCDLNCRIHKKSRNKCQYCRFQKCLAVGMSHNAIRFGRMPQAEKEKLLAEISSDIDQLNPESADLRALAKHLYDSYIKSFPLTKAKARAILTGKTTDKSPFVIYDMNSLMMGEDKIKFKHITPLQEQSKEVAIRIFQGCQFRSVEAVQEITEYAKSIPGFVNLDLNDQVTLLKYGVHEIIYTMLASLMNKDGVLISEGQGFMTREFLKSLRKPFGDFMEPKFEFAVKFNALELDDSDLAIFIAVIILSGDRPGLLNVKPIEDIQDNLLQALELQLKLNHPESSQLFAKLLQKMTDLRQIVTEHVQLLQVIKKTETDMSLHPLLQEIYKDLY
In short: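 Multiplexed reporter transcription units in HepG2, 24 h dosing, reporter transcripts quantified by fluorescent RT-PCR and capillary electrophoresis. Increase over DMSO scored.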

[6] = molecular target: Nuclear receptor subfamily 1 group I member 2 (Homo sapiens) (UniProt O75469); assay: ATG_PXR_TRANS: Attagene TRANS-FACTORIAL HepG2 Assay for human Pregnane X Receptor (PXR) (AID 2283008; active = hit-call score of the fitted dose curve at least 0.9, where 1 is the maximum)
Chain of Nuclear receptor subfamily 1 group I member 2 (Homo sapiens) (O75469 whole entry, looked up, the tested form may be a part): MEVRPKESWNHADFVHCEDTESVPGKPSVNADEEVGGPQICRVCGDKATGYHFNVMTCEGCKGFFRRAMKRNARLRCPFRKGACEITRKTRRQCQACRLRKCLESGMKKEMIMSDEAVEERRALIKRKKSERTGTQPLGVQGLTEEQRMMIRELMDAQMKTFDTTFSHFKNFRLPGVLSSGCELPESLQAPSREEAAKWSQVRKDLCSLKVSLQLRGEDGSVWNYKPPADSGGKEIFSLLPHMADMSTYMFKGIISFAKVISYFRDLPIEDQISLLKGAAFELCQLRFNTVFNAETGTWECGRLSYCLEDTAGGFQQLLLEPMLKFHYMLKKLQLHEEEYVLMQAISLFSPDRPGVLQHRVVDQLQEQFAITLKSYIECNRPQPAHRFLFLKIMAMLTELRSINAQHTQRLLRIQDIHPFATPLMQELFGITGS
In short: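 Fluorescence intensity of FAM-labelled, HpaI-digested reporter amplicons, separated by capillary electrophoresis, quantifies induction. HepG2 cells with PXR-Gal4 trans-reporter system were exposed 24 h; DMSO defines baseline.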

[7] = molecular target: Retinoic acid receptor RXR-alpha (Homo sapiens) (UniProt P19793); assay: ATG_RXRa_TRANS: Attagene TRANS-FACTORIAL HepG2 Assay for human Retinoid X Receptor alpha (RXRa) (AID 2283012; active = hit-call score of the fitted dose curve at least 0.9, where 1 is the maximum)
Chain of Retinoic acid receptor RXR-alpha (Homo sapiens) (P19793 whole entry, looked up, the tested form may be a part): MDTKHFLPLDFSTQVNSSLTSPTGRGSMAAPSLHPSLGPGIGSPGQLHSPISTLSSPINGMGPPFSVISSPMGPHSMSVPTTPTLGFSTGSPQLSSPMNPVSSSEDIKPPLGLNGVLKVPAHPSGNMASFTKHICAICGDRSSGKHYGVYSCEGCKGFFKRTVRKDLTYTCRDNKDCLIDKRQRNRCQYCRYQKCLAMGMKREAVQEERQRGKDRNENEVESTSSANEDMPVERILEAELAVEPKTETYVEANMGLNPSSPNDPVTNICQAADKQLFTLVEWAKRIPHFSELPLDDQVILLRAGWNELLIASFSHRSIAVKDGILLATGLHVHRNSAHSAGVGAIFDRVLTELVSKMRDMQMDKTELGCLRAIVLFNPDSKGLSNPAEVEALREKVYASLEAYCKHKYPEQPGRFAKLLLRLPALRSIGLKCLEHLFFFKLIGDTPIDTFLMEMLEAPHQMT
In short: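 Cells (HepG2) carried transiently transfected GAL4-responsive reporter units. Following a 24 h chemical incubation, reporter mRNA induction was read via RT-PCR fragment analysis; DMSO served as negative control and baseline.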

[8] = read-out: E-selectin (Homo sapiens) (UniProt P16581); assay: BSK_3C_Eselectin: BioMAP Diversity Plus: 3C Assay for Eselectin Biomarker Activity (AID 2283015); conditions: primary human endothelial cells (HUVEC); actives raise or lower the signal
In short: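 Primary human umbilical vein endothelial cells (3C system), read 24 h after compound addition; E-selectin measured by ELISA. Bidirectional curve fitting against DMSO baseline; cytotoxicity by parallel SRB total-protein staining.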

[9] = read-out: Interleukin-1 alpha (IL1a), IL1A (gene 3552); assay: BSK_BE3C_IL1a: BioMAP Diversity Plus: BE3C Assay for Interleukin-1 alpha (IL1a) Biomarker Activity (AID 2283016); conditions: primary human bronchial epithelial cells; actives raise or lower the signal
In short: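 Cultures of primary human bronchial epithelial cells receive test chemical. After 24 h, IL-1a is quantified by ELISA, while parallel wells are fixed in TCA and SRB-stained for total protein. Changes in either direction are fitted relative to DMSO.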

[10] = read-out: Monocyte Chemoattractant Protein-1 (MCP1), CCL2 (gene 6347); assay: BSK_4H_MCP1: BioMAP Diversity Plus: 4H Assay for Monocyte Chemoattractant Protein-1 (MCP1) Biomarker Activity (AID 2283018); conditions: primary human endothelial cells (HUVEC); actives raise or lower the signal
In short: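 Readout: MCP-1 ELISA on compound-treated HUVEC, sampled 24 h post-dosing. Baseline and negative control DMSO; bidirectional fit. Overt toxicity checked alongside by sulforhodamine B protein staining at time of biomarker measurement.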

[11] = read-out: Human Leukocyte Antigen - DR isotype (HLADR), HLA-DRA (gene 3122); assay: BSK_3C_HLADR: BioMAP Diversity Plus: 3C Assay for Human Leukocyte Antigen - DR isotype (HLADR) Biomarker Activity (AID 2283019); conditions: primary human endothelial cells (HUVEC); actives raise or lower the signal
In short: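 HUVEC monoculture, HLA-DR measured by ELISA 24 h after chemical dosing. Fitted bidirectionally against DMSO baseline; parallel SRB staining assessed cytotoxicity, with 3C proliferation read by SRB at 48 h.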

[12] = molecular target: Retinoic acid receptor alpha (Homo sapiens) (UniProt P10276); assay: ATG_RARa_TRANS: Attagene TRANS-FACTORIAL HepG2 Assay for human Retinoic Acid Receptor alpha (RARa) (AID 2283005; active = hit-call score of the fitted dose curve at least 0.9, where 1 is the maximum)
In short: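 Reporter transcripts, measured by RT-PCR with fluorescent labeling and capillary electrophoresis after 24 h dosing, reflect activity of an exogenous human RARa–GAL4 fusion in transiently transfected HepG2. Fitted for increase relative to DMSO.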

[13] = molecular target: human Retinoic Acid Receptor gamma (RARg), RARG (gene 5916) (UniProt P13631); assay: ATG_RARg_TRANS: Attagene TRANS-FACTORIAL HepG2 Assay for human Retinoic Acid Receptor gamma (RARg) (AID 2283009; active = hit-call score of the fitted dose curve at least 0.9, where 1 is the maximum)
Chain of human Retinoic Acid Receptor gamma (RARg), RARG (gene 5916) (P13631 whole entry, looked up, the tested form may be a part): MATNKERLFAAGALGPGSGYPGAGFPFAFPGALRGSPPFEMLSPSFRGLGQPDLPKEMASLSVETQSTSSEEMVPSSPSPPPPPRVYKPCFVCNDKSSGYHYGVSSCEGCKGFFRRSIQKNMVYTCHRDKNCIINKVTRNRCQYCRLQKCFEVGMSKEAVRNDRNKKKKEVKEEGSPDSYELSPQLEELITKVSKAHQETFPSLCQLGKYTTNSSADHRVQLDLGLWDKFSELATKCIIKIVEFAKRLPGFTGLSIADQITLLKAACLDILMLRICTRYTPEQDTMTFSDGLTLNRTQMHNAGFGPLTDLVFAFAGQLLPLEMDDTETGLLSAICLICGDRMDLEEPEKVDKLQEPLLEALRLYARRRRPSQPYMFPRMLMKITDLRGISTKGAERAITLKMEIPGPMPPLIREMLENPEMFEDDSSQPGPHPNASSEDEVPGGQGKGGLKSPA
In short: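 HepG2, RARg-GAL4 TRANS system, 24 h exposure; reporter mRNA by RT-PCR + CE fluorescence; increase over DMSO.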

[14] = molecular target: human RAR-related Orphan Receptor gamma (RORg), RORC (gene 6097) (UniProt P51449); assay: ATG_RORg_TRANS: Attagene TRANS-FACTORIAL HepG2 Assay for human RAR-related Orphan Receptor gamma (RORg) (AID 2283011; active = hit-call score of the fitted dose curve at least 0.9, where 1 is the maximum)
Chain of human RAR-related Orphan Receptor gamma (RORg), RORC (gene 6097) (P51449 whole entry, looked up, the tested form may be a part): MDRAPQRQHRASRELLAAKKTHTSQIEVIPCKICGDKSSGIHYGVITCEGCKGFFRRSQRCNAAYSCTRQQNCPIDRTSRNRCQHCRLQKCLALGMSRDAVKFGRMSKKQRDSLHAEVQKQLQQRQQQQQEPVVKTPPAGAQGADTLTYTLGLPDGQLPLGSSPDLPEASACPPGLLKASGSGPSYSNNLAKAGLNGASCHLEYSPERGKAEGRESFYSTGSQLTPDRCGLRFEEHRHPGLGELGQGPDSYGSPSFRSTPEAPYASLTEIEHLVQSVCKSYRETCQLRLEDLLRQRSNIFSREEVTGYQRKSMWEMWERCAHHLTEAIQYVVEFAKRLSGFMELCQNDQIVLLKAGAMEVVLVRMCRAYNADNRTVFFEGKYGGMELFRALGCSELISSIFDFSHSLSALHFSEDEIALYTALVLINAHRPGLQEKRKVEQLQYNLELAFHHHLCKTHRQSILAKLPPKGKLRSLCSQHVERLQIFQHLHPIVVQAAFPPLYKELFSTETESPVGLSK
In short: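 HepG2 cells transiently transfected with GAL4-UAS reporter units and chimeric RORg-Gal4 construct; after 24 h chemical exposure, reporter mRNA measured by RT-PCR with fluorescent capillary electrophoresis, gain of signal fitted against DMSO.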

[15] = molecular target: human Thyroid Receptor alpha (THRa1), THRA (gene 7067) (UniProt P10827); assay: ATG_THRa1_TRANS: Attagene TRANS-FACTORIAL HepG2 Assay for human Thyroid Receptor alpha (THRa1) (AID 2283014; active = hit-call score of the fitted dose curve at least 0.9, where 1 is the maximum)
Chain of human Thyroid Receptor alpha (THRa1), THRA (gene 7067) (P10827 whole entry, looked up, the tested form may be a part): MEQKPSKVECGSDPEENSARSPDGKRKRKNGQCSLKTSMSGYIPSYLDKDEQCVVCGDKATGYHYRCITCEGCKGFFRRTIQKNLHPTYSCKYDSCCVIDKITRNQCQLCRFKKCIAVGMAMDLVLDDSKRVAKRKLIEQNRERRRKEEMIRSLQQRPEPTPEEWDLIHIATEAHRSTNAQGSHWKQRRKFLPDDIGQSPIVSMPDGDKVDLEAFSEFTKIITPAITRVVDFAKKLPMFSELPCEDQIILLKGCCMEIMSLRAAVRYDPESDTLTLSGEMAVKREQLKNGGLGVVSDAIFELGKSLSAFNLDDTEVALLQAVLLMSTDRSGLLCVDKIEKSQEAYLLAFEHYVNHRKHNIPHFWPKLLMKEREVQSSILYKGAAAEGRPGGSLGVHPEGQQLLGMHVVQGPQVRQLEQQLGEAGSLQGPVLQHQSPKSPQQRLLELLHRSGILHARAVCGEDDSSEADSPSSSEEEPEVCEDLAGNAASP
In short: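 HepG2 cells transiently transfected with chimeric NR-Gal4 and GAL4-UAS reporter units, dosed 24 h. Reporter mRNA quantified by RT-PCR, fluorescent labeling, HpaI digestion and capillary electrophoresis; gain-of-signal fit versus DMSO.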

[16] = read-out: Monocyte Chemoattractant Protein-1 (MCP1), CCL2 (gene 6347); assay: BSK_3C_MCP1: BioMAP Diversity Plus: 3C Assay for Monocyte Chemoattractant Protein-1 (MCP1) Biomarker Activity (AID 2283017); conditions: primary human endothelial cells (HUVEC); actives raise or lower the signal
In short: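 Human umbilical vein endothelial cells (3C system) exposed to chemicals for 24 h; MCP-1 quantified by ELISA against the DMSO baseline with bidirectional fitting, and parallel SRB staining used to assess cytotoxicity.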

[17] = molecular target: human Peroxisome Proliferator-activated Receptor alpha (PPARa), PPARA (gene 5465) (UniProt Q07869); assay: ATG_PPARa_TRANS: Attagene TRANS-FACTORIAL HepG2 Assay for human Peroxisome Proliferator-activated Receptor alpha (PPARa) (AID 2283001; active = hit-call score of the fitted dose curve at least 0.9, where 1 is the maximum;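 as to AC50: potency for gain of reporter signal over DMSO so agonist or activator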)
Chain of human Peroxisome Proliferator-activated Receptor alpha (PPARa), PPARA (gene 5465) (Q07869 whole entry, looked up, the tested form may be a part): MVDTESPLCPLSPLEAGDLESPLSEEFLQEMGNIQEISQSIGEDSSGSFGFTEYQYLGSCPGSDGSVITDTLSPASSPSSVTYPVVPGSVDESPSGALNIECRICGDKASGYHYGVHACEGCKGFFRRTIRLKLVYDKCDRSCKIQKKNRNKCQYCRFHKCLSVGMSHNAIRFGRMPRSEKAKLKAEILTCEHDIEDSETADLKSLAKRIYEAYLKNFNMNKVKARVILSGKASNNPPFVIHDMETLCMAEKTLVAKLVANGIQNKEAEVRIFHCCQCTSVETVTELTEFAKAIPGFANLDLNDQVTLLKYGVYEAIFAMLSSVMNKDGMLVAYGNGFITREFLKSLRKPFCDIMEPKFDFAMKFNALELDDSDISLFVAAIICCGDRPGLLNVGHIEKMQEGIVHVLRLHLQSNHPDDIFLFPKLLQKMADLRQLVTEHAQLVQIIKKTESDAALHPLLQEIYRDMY
In short: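 Reporter transcripts from GAL4-UAS units in transfected HepG2 were quantified 24 h after dosing. Detection used reverse transcription, PCR, fluorescent primer extension and capillary electrophoresis, with DMSO as baseline.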

[18] = molecular target: human Retinoic Acid Receptor beta (RARb), RARB (gene 5915) (UniProt P10826); assay: ATG_RARb_TRANS: Attagene TRANS-FACTORIAL HepG2 Assay for human Retinoic Acid Receptor beta (AID 2283004; active = hit-call score of the fitted dose curve at least 0.9, where 1 is the maximum)
In short: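 HepG2 cells were transiently transfected with GAL4-UAS reporter units that report activity of exogenous chimeric NR-Gal4 proteins, then exposed to compound for 24 h. Reporter mRNA was quantified by RT-PCR with capillary electrophoresis fluorescence, as gain of signal over DMSO.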

[19] = molecular target: human Retinoid X Receptor beta (RXRb), RXRB (gene 6257) (UniProt P28702); assay: ATG_RXRb_TRANS: Attagene TRANS-FACTORIAL HepG2 Assay for human Retinoid X Receptor beta (RXRb) (AID 2283013; active = hit-call score of the fitted dose curve at least 0.9, where 1 is the maximum)
Chain of human Retinoid X Receptor beta (RXRb), RXRB (gene 6257) (P28702 whole entry, looked up): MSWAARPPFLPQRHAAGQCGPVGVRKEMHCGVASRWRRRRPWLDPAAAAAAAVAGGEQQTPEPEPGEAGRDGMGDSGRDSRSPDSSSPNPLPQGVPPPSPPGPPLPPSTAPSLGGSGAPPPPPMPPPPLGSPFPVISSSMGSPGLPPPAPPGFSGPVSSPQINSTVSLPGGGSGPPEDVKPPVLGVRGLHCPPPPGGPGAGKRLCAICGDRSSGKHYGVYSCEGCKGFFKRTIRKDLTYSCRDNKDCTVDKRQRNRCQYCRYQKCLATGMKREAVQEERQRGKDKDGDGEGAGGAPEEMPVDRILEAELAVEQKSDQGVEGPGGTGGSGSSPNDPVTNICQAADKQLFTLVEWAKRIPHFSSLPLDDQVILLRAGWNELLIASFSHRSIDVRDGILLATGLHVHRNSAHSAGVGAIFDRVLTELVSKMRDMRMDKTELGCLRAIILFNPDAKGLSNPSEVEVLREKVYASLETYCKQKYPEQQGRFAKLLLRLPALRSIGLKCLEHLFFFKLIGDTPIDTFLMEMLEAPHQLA
In short: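 Multiplexed TRANS reporter assay in HepG2; 24 h dosing; reporter mRNA by RT-PCR/CE fluorescence; gain-of-signal relative to DMSO.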

Measured: AC50

Chain of E-selectin (Homo sapiens) (P16581 whole entry, looked up): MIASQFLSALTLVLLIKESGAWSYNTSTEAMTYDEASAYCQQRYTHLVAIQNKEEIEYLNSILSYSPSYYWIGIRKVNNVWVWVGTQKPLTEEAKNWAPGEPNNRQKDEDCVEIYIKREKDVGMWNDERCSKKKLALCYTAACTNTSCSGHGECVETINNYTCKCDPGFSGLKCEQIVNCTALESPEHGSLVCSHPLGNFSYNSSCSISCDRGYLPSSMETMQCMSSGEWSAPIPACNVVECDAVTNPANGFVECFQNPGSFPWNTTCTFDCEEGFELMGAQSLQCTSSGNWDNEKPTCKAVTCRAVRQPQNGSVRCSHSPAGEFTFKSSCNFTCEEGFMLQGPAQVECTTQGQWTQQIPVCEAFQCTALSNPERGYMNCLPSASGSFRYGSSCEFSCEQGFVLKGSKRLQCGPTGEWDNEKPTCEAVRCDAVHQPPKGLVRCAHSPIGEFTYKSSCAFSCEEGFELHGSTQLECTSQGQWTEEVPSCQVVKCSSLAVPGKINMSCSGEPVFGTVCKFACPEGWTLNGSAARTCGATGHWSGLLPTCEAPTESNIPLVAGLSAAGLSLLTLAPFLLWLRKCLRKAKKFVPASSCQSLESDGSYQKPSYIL

CC1=CC2C3C=CC(C3)C2C1C (stereo unspecified)
active: [6] 387 nM
inactive: [1] | [2] | [3] | [4] | [5] | [7] | [8] | [9] | [10] | [11]

Cc1cnccn1
inactive: [1] | [2] | [3] | [12] | [4] | [6] | [13] | [14] | [7] | [15] | [8] | [9] | [16] | [10] | [11]

CC(C)(C)c1cc(CCC(=O)NCCCCCCNC(=O)CCc2cc(C(C)(C)C)c(O)c(C(C)(C)C)c2)cc(C(C)(C)C)c1O
inactive: [1] | [3] | [4] | [5] | [8] | [9] | [10] | [11]
active: [6] 82.3 nM

O=C(O)C(F)(F)C(F)(F)C(F)(F)OC(F)(F)F
inactive: [1] | [3] | [18] | [4] | [5] | [6] | [14] | [7] | [8] | [9] | [10] | [11]
active: [17] 61400 nM

CCN(CC)c1ccc2c(c1)Oc1cc(N(CC)CC)ccc1C21OC(=O)c2ccccc21
active: [4] 5030 nM | [5] 17600 nM | [6] 348 nM | [11] 10000 nM
inactive: [1] | [2] | [3] | [14] | [8] | [9] | [10]

OCC(O)CC(F)(F)C(F)(F)C(F)(F)C(F)(F)F (stereo unspecified)
inactive: [1] | [17] | [3] | [4] | [5] | [6] | [8] | [9] | [10] | [11]

O=C=NCc1cccc(CN=C=O)c1
inactive: [1] | [2] | [3] | [4] | [6] | [7] | [19] | [8] | [9] | [10] | [11]

O=S(=O)(OCC(F)(F)F)C(F)(F)C(F)(F)C(F)(F)C(F)(F)F
inactive: [1] | [17] | [3] | [18] | [4] | [6] | [14] | [19] | [8] | [9] | [10] | [11]
active: [5] 107000 nM

Cc1ccc(S(=O)(=O)C(I)I)cc1
active: [1] 1840 nM | [3] 3350 nM | [4] 593 nM | [8] 3080 nM | [9] 5630 nM | [16] 2580 nM | [10] 1430 nM | [11] 1150 nM
inactive: [2] | [5] | [13] | [7] | [15]

From PubChem BioAssay (EPA / NIEHS)
